Only some compounds are listed: those with a hit (about 9.5% of all), similar ones and a draw of the others.
NS1 inh = qHTS Assay for Inhibitors of Influenza NS1 Protein Function; Potency, µM (top dose mostly 46.1 µM), for the others: top-dose activity, positive = more growth; hit rate 0.4% among 270,000; AID 2326, 2010; calls by dose curve; note: actives are rising curves; nearly all actives have a fitted effect of over 50% in size
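Compounds were scored for reversing the slow growth caused by influenza A NS1 in S. cerevisiae, measured by optical density at 600 nm. Assay medium contained 2% galactose at pH 6.0; NS1-free yeast of the same strain were the positive control.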
SARS PLP yeast = qHTS of Yeast-based Assay for SARS-CoV PLP | Potency, µM (doses to about 32.9 µM), for inactives: at the top dose activity, positive = growth rescue, hits mostly activators | S. cerevisiae expressing SARS-CoV PLpro, growth rescue | AID 485353, 2010 | hit rate 0.19% among 330,000; calls by dose curve; note: 0% is about no effect; nearly all actives have a fitted effect of over 55% in size
Pf growth 96h = Primary qHTS for delayed death inhibitors of the malarial parasite plastid, 96 hour incubation; P. falciparum luciferase reporter growth, 96 h; Potency, µM (top dose mostly 28.7 µM), for inactives: at the top dose activity change, negative = inhibition, hits mostly inhibitors; hit rate 6.9% among 320,000; note: % is set by controls: 0 for no effect and ±100 for the full control effect
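P. falciparum expressing integrated firefly luciferase, in erythrocytes at 2% hematocrit, 0.05% parasitemia, incubated with compounds 96 h at 37 C, 5% CO2. Growth inhibition read as loss of luminescence; two-generation exposure targets delayed-death apicoplast inhibitors.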
RE007 growth inh = qHTS Assay for Inhibitors of the HIV-1 protein Vpr. Potency, µM (doses to about 92.2 µM), inactives show at the highest dose activity change, negative = less growth, actives largely listed as inhibitors. hit rate 0.21% among 360,000. S. pombe RE007 Vpr strain, BacTiter-Glo ATP luminescence, 24 h; active = well fitted falling curve with a large enough effect; inconclusive = small, poorly fitted or top-dose-only effect; inactive = no such curve, though single readings can be large or run the other way; note: % is set by controls: 0 for no effect and ±100 for the full control effect; nearly all actives have a fitted effect of over 50% in size
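Fission yeast strain RE007, carrying one chromosomally integrated HIV-1 vpr copy, was seeded at OD 0.01 in PMG+AL medium with 23 nL pinned compound. After 24 h at 30 °C and 99% humidity, viability was read by BacTiter-Glo luminescence.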
Pf growth 48h = Primary qHTS for delayed death inhibitors of the malarial parasite plastid, 48 hour incubation; Potency, µM (doses to about 28.7 µM), inactives show at the top dose activity change, negative = inhibition, actives largely listed as inhibitors; P. falciparum luciferase growth in erythrocytes, 48 h; hit rate 5.9% among 310,000; note: % is set by controls: 0 for no effect and ±100 for the full control effect
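Erythrocytes infected with P. falciparum carrying an integrated firefly luciferase reporter (2% hematocrit, 0.1% parasitemia final) were exposed to compounds in RPMI 1640 with 0.5% Albumax at 37 C, 5% CO2. Growth inhibition was scored as reduced luminescence.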
Starred values were filed as active, the others as inactive; u = inconclusive; x = no result given; [ ] = another dose, or the depositor's remark. Unless noted, calls come from the whole dose curve; as a rule, active = well fitted inhibition curve with a large enough effect; inconclusive = small, poorly fitted or top-dose-only effect, or another doubt; inactive = no such curve, though single readings can be large or run the other way. Potency is the fitted concentration of half-maximal effect.

SMILES | NS1 inh | SARS PLP yeast | Pf growth 96h | RE007 growth inh | Pf growth 48h
O=C(CSc1nc(Nc2ccccc2)nc(N2CCOCC2)n1)Nc1ccc2c(c1)OCCO2 | -44.8% | -1.2% | x | -2.6% | 9.28µM*
O=C1N/C(=N\c2ccccn2)SC1Cc1ccccc1Cl (stereo not drawn) | 4.7% | 0.9% | u | -0.4% | u
Cc1ccc(C(=O)N/C(=C\c2ccc(-c3ccccc3[N+](=O)[O-])o2)C(=O)NCCCN2CCOCC2)cc1 | -9.0% | -4.3% | 2.94µM* | -12.4% | 1.85µM*
Cc1cc(OCC(=O)OCC(=O)N2CCc3ccccc3C2)ccc1Cl | x | -1.1% | 0.5% | -17.9% | 8.4%
O=C(Cn1c(=O)n(Cc2ccccc2)c(=O)c2ccccc21)NCc1ccco1 | 5.0% | -1.9% | -0.5% | 1.8% | x
CC(=O)c1c(C)nc(-c2ccccc2)nc1NC(=O)C(C)C | -0.8% | 12.4% | x | -22.8% | x
CN1c2ccc([N+](=O)[O-])cc2CC2(C(=O)NC(=O)N(c3ccc(Br)cc3)C2=O)C1c1ccccc1 (stereo not drawn) | u | 0.3% | u | -21.0% | 1.65µM*
Cc1cc(F)ccc1S(=O)(=O)N(CC(=O)N1CCOCC1)CC(=O)N1CCOCC1 | x | 1.3% | x | -4.2% | x
COc1cccc(/C=N/Nc2nccnc2Cl)c1O | -61.5% | -6.1% | -2.9% | 35.5µM* | u
CC(C)(C)c1cc(C(=O)Nc2cccnc2)cc(C(=O)Nc2cccnc2)c1 | 3.9% | -0.6% | 0.828µM* | 21.4% | x
CC(C)C(=O)NNC(=O)c1c(O)c2ccccc2[nH]c1=O | -36.1% | 2.9% | u | -2.1% | 11.7µM*
COC(=O)c1ccc(CSc2nc(N3CCOCC3)c3c(c2C#N)CC(C)(C)OC3)o1 | 5.8% | 6.9% | 157.1%[5.75 µM] | 3.4% | 8.28µM*
CCOC(=O)c1c(NC(=O)c2ccoc2C)sc(C(=O)N(C)C)c1C | -1.4% | 24.2% | 10.4µM* | 4.3% | x
CCC(C)NC(=O)C1CCN(S(=O)(=O)c2ccc(Br)s2)CC1 (stereo not drawn) | -3.3% | -4.9% | 10.4µM* | -22.4% | u
Cc1ccc(NC(=O)CSC(C)C(=O)OCc2cc(=O)oc3cc(O)ccc23)cc1 (stereo not drawn) | x | x | x | 7.1% | x
OC(COCC(F)(F)C(F)(F)C(F)(F)C(F)F)Cn1c2ccc(Cl)cc2c2cc(Cl)ccc21 (stereo not drawn) | -60.4% | -93.7% | 0.586µM* | -8.9% | 1.04µM*
COc1ccc(O)c(CN2CCC(n3nccc3NC(=O)C3CCCC3)CC2)c1 | 5.8% | 2.4% | u | -11.3% | 13.1µM*
CN(Cc1cccs1)C(=O)c1cc(S(=O)(=O)N2CCOCC2)ccc1F | x | -10.0% | -11.6% | 3.0% | -17.8%
CCCn1c(NCc2cccc(OC)c2O)nc2ccccc21 | -8.7% | -3.8% | 106.8% | 0.4% | 11.7µM*
Cc1ccc(C(C(=O)NC2CCCCC2)N(Cc2ccccc2)C(=O)Cc2c[nH]c3ccccc23)o1 (stereo not drawn) | 6.6% | -16.9% | u | 5.5% | u
CCN(CC(=O)Nc1sc2c(c1C#N)CCC(C)C2)CC(=O)NC1CCS(=O)(=O)C1 (stereo not drawn) | x | 0.3% | 11.7µM* | 5.7% | 0.0%
CN(CC(=O)Nc1ccccc1C(=O)NC1CC1)Cc1cccs1 | x | -3.3% | -20.6% | -14.4% | -12.1%
Cc1ccc(C)c(N(CC(=O)NC2CCCCC2)C(=O)c2snc(C(N)=O)c2N)c1 | 12.6% | 0.5% | -1.5% | -11.7% | u
Cc1nc(SCc2nc3ccc(C(=O)c4ccccc4)cc3[nH]2)c2oc3ccccc3c2n1 | x | -2.2% | x | x | x
c1ccc(Oc2cnc3ccccc3n2)cc1 | 0.3% | 2.3% | 3.4% | -17.7% | 10.1%
SMILES | NS1 inh | SARS PLP yeast | Pf growth 96h | RE007 growth inh | Pf growth 48h
COc1cccc(/C=N/Nc2cc(-n3nc(C)cc3-c3ccccc3)ncn2)c1O | -0.1% | u | -13.7% | 1.0% | 5.86µM*
CCCCn1c(-c2ccco2)nc2oc3ccccc3c(=O)c2c1=O | -5.2% | -0.4% | 9.28µM* | -13.5% | u
O=C(NCCOc1ccc(F)cc1)C1CCC(=O)N(CCc2ccccn2)C1 (stereo not drawn) | 5.4% | 6.6% | u | -4.3% | 18.6%
CCC(=O)NC(c1ccc(OC)c(OC)c1)c1cc(Cl)c2cccnc2c1O (stereo not drawn) | 3.5% | 0.8% | 54.1% | 13.6% | 1.04µM*
COc1ccccc1NC(=S)N(Cc1cccnc1)Cc1ccccc1Cl | x | -2.0% | u | -7.0% | u
COc1ccc(C2=NOC(Cn3nc(C(=O)NCc4cccc(Br)c4)cc3-c3ccccc3)C2)cc1 (stereo not drawn) | x | -7.2% | x | -13.2% | x
Cc1ccc2c(C(=O)N3CCN(c4ccccc4)CC3)cc(-c3cccnc3)nc2c1C | 4.6% | -0.3% | -16.0% | 6.6% | 2.33µM*
C#CCOCCOCCOCCNc1nc(N2CCN(C(=O)CCCCCCCCCCNC(=O)[C@H]([C@@H](C)CC)n3cc(CCCCCN)nn3)CC2)nc(N2CCN(C(=O)CCCCCCCCCCNC(=O)[C@@H]([C@H](C)O)n3cc(C)nn3)CC2)n1 | x | 3.9% | 0.37µM* | 4.4% | 0.465µM*
O=C(O)CSc1nnc(-c2ccncc2)n1Cc1ccccc1 | 5.4% | -1.3% | 12.4% | -1.4% | x
COc1ccc(-n2c(SCC(=O)Nc3ccccc3)nnc2-c2ccc(NS(=O)(=O)c3ccc(C)cc3)cc2)cc1 | 5.4% | 3.7% | 3.29µM* | 20.3% | x
Fc1ccccc1NC(=S)NCc1ccc2c(c1)OCO2 | 7.4% | -22.9% | u | -5.4% | 8.6%
Cc1ccc(-c2nnc(N3CCN(C(=O)c4cccs4)CC3)c3ccccc23)cc1 | -0.8% | -1.0% | 4.65µM* | -1.2% | 8.28µM*
CCC(C)Sc1ccc([C@H]2N[C@@](Cc3ccccc3)(C(=O)OC)[C@H]3C(=O)N(C)C(=O)[C@@H]23)cc1 (stereo partly drawn) | x | 8.6% | u | 19.4% | 1.04µM*
CCOC(=O)N1CC=C2C(C#N)=C(N)C(C#N)(C#N)[C@H](c3ccc(OC(C)C)c(OCC)c3)[C@H]2C1 | u | 1.6% | -19.5% | -2.9% | 5.22µM*
Cc1ccc(S(=O)(=O)Nc2c(NC3CCCCC3)c3ccccc3oc2=O)cc1 | 0.9% | 1.6% | 7.5% | 8.3% | 22.1%
Cn1c(O)c(N=NC(N)=S)c2ccccc21 | x | x | 12µM* | x | u
Cc1cc(OC(F)F)ccc1NC(=S)NC1CCCC1 | -5.4% | 9.9% | 13.1µM* | 4.7% | u
Fc1ccc(NC(=S)N2CCCN(c3ccc(C(F)(F)F)cn3)CC2)c(F)c1 | 10.3% | -3.3% | u | 60.3% | 10.4µM*
COc1ccnc(N=CNOCc2ccc(C)cc2)c1C#N | 1.5% | -4.3% | -14.5% | -6.5% | x
CCOC(=O)N1CCC(N2Cc3cccc(C(=O)NCc4ccc(OC)cc4)c3C2=O)CC1 | u | -40.3% | -0.9% | x | 7.38µM*
O=C(N/N=C/c1ccc(Br)s1)c1cccc([N+](=O)[O-])c1 | 11.7% | -16.1% | 4.15µM* | -28.9% | 2.94µM*
O=C(NCc1ccc2c(c1)OCO2)C1CCCN1C(=O)Nc1cccc(F)c1 (stereo not drawn) | -4.7% | -7.9% | -1.1% | 18.1% | u
O=C(N/N=C/c1ccncc1)c1cccc(NC(=O)c2ccc(Cl)cc2)c1 | 5.2% | -16.0% | u | 0.0% | 13.1µM*

Source: PubChem
